Among the data in PubChem BioAssay (NCI) are growth values, retold here.

The panel holds about 83,000 compounds, 20% with a hit somewhere; the sample as a whole holds those more often.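 A percent growth of 40 corresponds to 60% growth inhibition; 0 means no net growth; -100 means all cells died. Active threshold: below 10.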 A number with no mark means an inactive call. Active and inactive are the calls of the source.

Common to all, as to assay: NCI-60 one-dose screen, 48 h (100 = growth as untreated, 0 = no growth, -100 = all killed)
Holding throughout (settings): 10 µM unless noted

Assay [1] has as its system SK-MEL-2 melanoma.
The subject of assay [2] is EKVX NSCLC.
The test system of assay [3] is SN12C renal.
Assay [4] concerns UO-31 renal.
Assay [5] has as its system TK-10 renal.
Assay [6] deals with ACHN renal.
In assay [7] the test system is CAKI-1 renal.
The subject of assay [8] is A498 renal.
Assay [9] deals with CCRF-CEM leukemia.
In assay [10] the test system is MOLT-4 leukemia.
In assay [11] the test system is SR leukemia.
In assay [12] the test system is RPMI-8226 leukemia.
The test system of assay [13] is OVCAR-8 ovarian.
For assay [14], the system named is OVCAR-5 ovarian.
Assay [15] deals with OVCAR-4 ovarian.
The subject of assay [16] is SK-OV-3 ovarian.
For assay [17], the system named is OVCAR-3 ovarian.
Assay [18] relates to HS 578T breast.
Assay [19] relates to NCI/ADR-RES ovarian.
Assay [20] deals with IGROV1 ovarian.

On to `COc1cc(C(=O)/C=C/c2c(-c3cccs3)nc3sc(C)cn23)cc(OC)c1OC`, for which the growth is 13.1% in assay [1]; 13.4% in assay [2]; 29% in assay [3]; -7.93% (active) in assay [4]; 8.26% (active) in assay [5]; 12.7% in assay [6]. In addition, the growth was -12.7% (active) in [7]; -15.7% (active) in assay [8]; 19.5% in assay [9]; -2.47% (active) in assay [10]; 4.77% (active) in assay [11]; 2.15% (active) in assay [12]. Moreover, the growth in [13] is 0.3% (active); in assay [14], 56.9%; in assay [15] it was 14.3%; in [16], 12.4%; in assay [17], -8.57% (active); in assay [18], -16.2% (active). Further, in assay [19], the growth is -35.4% (active).
For the molecule `COc1ccc2c(c1)C(c1c[nH]c3ccccc13)(c1c[nH]c3ccccc13)CCO2`, the growth was 43.6% in [1]; 35% in [2]; 50.6% in assay [3]; 26.1% in [4]; 59.7% in assay [5]; 45% in assay [6]. For the same molecule, the growth in [7] was 44%; in assay [8], 82.9%; in assay [9], 36.7%; in assay [10], 8.7% (active); in assay [11], 55.9%; in assay [12], 33.3%. Further, the growth is 61.2% in assay [13]; 76.6% in [14]; 26% in assay [15]; 23.9% in assay [16]; 48% in [20]; 57.4% in assay [17]. Moreover, the growth in [19] was 54.1%.
`CC(C)(C#N)c1cc(C(=O)Nc2cc(Nc3ncccc3-c3ncnc4nc[nH]c34)ccc2F)cc(C(F)(F)F)c1`: the growth in assay [1] was 5.07% (active); in assay [2], 62.8%; in assay [3], 55.2%; in assay [4] it was 17.5%; in [5], 68.5%; in assay [6] it was 44.4%. The growth in assay [7] was 24.3%; in assay [8], -24.9% (active); in assay [9], 57%; in assay [10], 57.6%; in assay [11] it was 52.4%; in [12] it was 40.6%. The growth in [13] is 49.5%; in assay [14], 32.1%; in assay [15], 46.6%; in assay [16], 91.1%; in assay [20], 8.69% (active); in assay [17], 70.1%. Also, in [19], the growth is 52.2%.
Take `O=C(CNc1ncco1)Nc1ccc(S(=O)(=O)c2ccc(NC(=O)CNc3ncco3)cc2)cc1`: the growth is -6.97% (active) in assay [1]; 50.4% in assay [2]; 8.32% (active) in assay [3]; 41.1% in assay [4]; 54.4% in assay [5]; 30.5% in [6]. Moreover, the growth in [7] was -51.6% (active); in [8], 100%; in assay [9] it was 0.572% (active); in assay [10], 5.92% (active); in assay [11], -0.678% (active); in assay [12], 11.2%. For the same molecule, the growth is -80.7% (active) in assay [13]; 28.5% in assay [14]; 17.5% in [15]; 76.1% in assay [16]; -10.3% (active) in [20]; 104% in assay [17]. Also, the growth in assay [19] is -12.5% (active).
On to `NC(=N\N=C/c1ccc(Cl)cc1Cl)/C(N)=N\N=C/c1ccc(Cl)cc1Cl`, for which the growth was 63.7% in assay [1]; 77.3% in assay [2]; 67.7% in [3]; 49.8% in [4]; 29.7% in assay [5]; 17.4% in assay [6]. Also, the growth is 69.9% in assay [7]; -2.93% (active) in assay [8]; 3.15% (active) in [9]; 96.6% in assay [10]; 51.1% in assay [11]; 76.6% in assay [13]. Further, the growth in assay [14] was 71.6%; in assay [15], -34% (active); in assay [16] it was 9.34% (active); in [20], 15.8%; in assay [17], 21.5%; in [18] it was 33.2%. The growth in assay [19] was 82.3%.
`COc1ccccc1/C=C/C1=C(C)CCC(c2ccccc2OC)C1C` (stereo not drawn): the growth in [1] was -7.95% (active); in [2], 35%; in [3], 28%; in assay [4], 4.1% (active); in [5], 41.1%; in assay [6], 13%. The growth in assay [7] is 2.23% (active); in assay [8] it was -4.12% (active); in assay [9] it was -9.01% (active); in [10], 4.37% (active); in assay [11], -13.2% (active); in assay [12] it was -4.33% (active). The growth was 19.7% in [13]; 28.9% in [14]; 42.7% in assay [15]; 33.4% in assay [16]; -21.6% (active) in [17]; 11.1% in assay [18]. For the same molecule, the growth in assay [19] is 18%.
In the case of `O=C1C=CC2(O)OC(c3ccccc3)CC(=O)C2=C1O` (stereo not drawn), the growth in [1] was 102%; in assay [2] it was 89.1%; in assay [3], 78.9%; in [4], 62.7%; in assay [5] it was 126%; in [6], 97.8%. The growth in assay [7] is 86.5%; in [8], 96%; in assay [9] it was 46.1%; in assay [10], 77.8%; in [11], 56.2%; in assay [13], 82%. Moreover, the growth in assay [14] is 96.4%; in assay [15], 79.5%; in assay [16], 106%; in assay [20] it was 90.9%; in assay [17], 1.12% (active); in assay [18], 102%. For the same molecule, the growth in assay [19] was 86%.
